The campaign covered roughly 5,500 compounds. About 2,000 (36%) were called active. Roughly 18% stayed inconclusive and do not appear here. No stated cut-off is given here; in the data, active means normalized growth mostly below about 0.91 (no sharp cut-off); inconclusive means no clear call, values can overlap the other calls; inactive means mostly above about 0.92. The list shows a part of the results.
Test: chemical genetic growth profiling, strain panel (AID 1159580);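 further: tested at 20 µM; growth read once vehicle control cultures reached saturation at 30 °C; 1 = growth at the plate median or of vehicle wells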
Details: growth OD
[1] = S. cerevisiae deletion strains, locus YHR030C, strain SLT2, stronger effect = lower value
[2] = S. cerevisiae deletion strains, locus YHR079C, strain IRE1, stronger effect = lower value
[3] = S. cerevisiae deletion strains, locus YJL095W, strain BCK1, stronger effect = lower value
[4] = S. cerevisiae deletion strains, locus YJR066W, strain TOR1, stronger effect = lower value
[5] = S. cerevisiae deletion strains, locus YLR113W, strain HOG1, stronger effect = lower value
[6] = S. cerevisiae deletion strains, locus YNL183C, strain NPR1, stronger effect = lower value
[7] = S. cerevisiae deletion strains, locus YOR231W, strain MKK1, stronger effect = lower value
[8] = S. cerevisiae deletion strains, locus YPL256C, strain CLN2, stronger effect = lower value
[9] = S. cerevisiae deletion strains, locus YCL061C, strain MRC1, stronger effect = lower value
[10] = S. cerevisiae deletion strains, locus YJL187C, strain SWE1, stronger effect = lower value
[11] = S. cerevisiae deletion strains, locus YAL013W, strain DEP1, stronger effect = lower value
[12] = S. cerevisiae deletion strains, locus YBR229C, strain ROT2, stronger effect = lower value
[13] = S. cerevisiae deletion strains, locus YDL101C, strain DUN1, stronger effect = lower value
[14] = S. cerevisiae deletion strains, locus YDL134C, strain PPH21, stronger effect = lower value
[15] = S. cerevisiae deletion strains, locus YDR150W, strain NUM1, stronger effect = lower value
[16] = S. cerevisiae deletion strains, locus YEL061C, strain CIN8, stronger effect = lower value
[17] = S. cerevisiae deletion strains, locus YGR078C, strain PAC10, stronger effect = lower value
[18] = S. cerevisiae deletion strains, locus YHR087W, strain rtc3, stronger effect = lower value
[19] = S. cerevisiae deletion strains, locus YJR043C, strain POL32, stronger effect = lower value
[20] = S. cerevisiae deletion strains, locus YJR075W, strain HOC1, stronger effect = lower value
[21] = S. cerevisiae deletion strains, locus YLR039C, strain RIC1, stronger effect = lower value
[22] = S. cerevisiae deletion strains, locus YLR058C, strain SHM2 (second series), stronger effect = lower value
[23] = S. cerevisiae deletion strains, locus YLR085C, strain ARP6, stronger effect = lower value
[24] = S. cerevisiae deletion strains, locus YLR262C, strain YPT6, stronger effect = lower value
[25] = S. cerevisiae deletion strains, locus YML094W, strain GIM5, stronger effect = lower value
[26] = S. cerevisiae deletion strains, locus YMR219W, strain ESC1, stronger effect = lower value
[27] = S. cerevisiae deletion strains, locus YMR263W, strain SAP30, stronger effect = lower value
[28] = S. cerevisiae deletion strains, locus YMR307W, strain GAS1, stronger effect = lower value
[29] = S. cerevisiae deletion strains, locus YNL153C, strain GIM3, stronger effect = lower value
[30] = S. cerevisiae deletion strains, locus YNL298W, strain CLA4 (second series), stronger effect = lower value
[31] = S. cerevisiae deletion strains, locus YNL322C, strain KRE1, stronger effect = lower value
[32] = S. cerevisiae deletion strains, locus YNR030W, strain Alg12, stronger effect = lower value
[33] = S. cerevisiae deletion strains, locus YPL055C, strain LGE1, stronger effect = lower value
[34] = S. cerevisiae deletion strains, locus YPL241C, strain CIN2, stronger effect = lower value
[35] = S. cerevisiae deletion strains, locus YPR135W, strain CTF4, stronger effect = lower value

Measured: normalized growth

CN/C(=C\[N+](=O)[O-])NCCSCc1csc(CN(C)C)n1
inactive: [1] 1.05 | [2] 1.04 | [3] 1.06 | [4] 0.927 | [5] 1.06 | [6] 0.996 | [7] 1.07 | [8] 1.08

CC(O)(P(=O)(O)O)P(=O)(O)O
inactive: S. cerevisiae deletion strains, locus YAL021C, strain ccr4, stronger effect = lower value 1.03 | S. cerevisiae deletion strains, locus YAL026C, strain drs2, stronger effect = lower value 0.993 | S. cerevisiae deletion strains, locus YAL030W, strain snc1, stronger effect = lower value 0.993 | S. cerevisiae deletion strains, locus YBL061C, strain skt5, stronger effect = lower value 0.993 | S. cerevisiae deletion strains, locus YBR009C, strain hhf1, stronger effect = lower value 0.976 | S. cerevisiae deletion strains, locus YBR023C, strain chs3, stronger effect = lower value 0.99 | S. cerevisiae deletion strains, locus YBR171W, strain sec66, stronger effect = lower value 0.992 | S. cerevisiae deletion strains, locus YBR231C, strain swc5, stronger effect = lower value 0.992 | S. cerevisiae deletion strains, locus YBR279W, strain paf1, stronger effect = lower value 0.997 | S. cerevisiae deletion strains, locus YCL011C, strain gbp2, stronger effect = lower value 0.99 | S. cerevisiae deletion strains, locus YCL016C, strain dcc1, stronger effect = lower value 0.988 | [9] 1 | S. cerevisiae deletion strains, locus YCL069W, strain vba3, stronger effect = lower value 0.992 | S. cerevisiae deletion strains, locus YCR088W, strain abp1, stronger effect = lower value 0.989 | S. cerevisiae deletion strains, locus YDL005C, strain med2, stronger effect = lower value 1 | S. cerevisiae deletion strains, locus YDL040C, strain nat1, stronger effect = lower value 0.997 | S. cerevisiae deletion strains, locus YDR001C, strain nth1, stronger effect = lower value 0.988 | S. cerevisiae deletion strains, locus YDR069C, strain doa4, stronger effect = lower value 0.978 | S. cerevisiae deletion strains, locus YDR137W, strain rgp1, stronger effect = lower value 1 | S. cerevisiae deletion strains, locus YDR159W, strain sac3, stronger effect = lower value 0.955 | S. cerevisiae deletion strains, locus YDR195W, strain ref2 0.93 | S. cerevisiae deletion strains, locus YDR297W, strain sur2, stronger effect = lower value 0.993 | S. cerevisiae deletion strains, locus YDR334W, strain swr1, stronger effect = lower value 0.987 | S. cerevisiae deletion strains, locus YDR335W, strain msn5, stronger effect = lower value 0.991 | S. cerevisiae deletion strains, locus YDR392W, strain spt3, stronger effect = lower value 0.868 | S. cerevisiae deletion strains, locus YEL003W, strain gim4, stronger effect = lower value 0.982 | S. cerevisiae deletion strains, locus YEL037C, strain rad23, stronger effect = lower value 0.985 | S. cerevisiae deletion strains, locus YEL061C, strain CIN8 (second series), stronger effect = lower value 0.982 | S. cerevisiae deletion strains, locus YER015W, strain faa2, stronger effect = lower value 0.999 | S. cerevisiae deletion strains, locus YER016W, strain bim1, stronger effect = lower value 0.979 | S. cerevisiae deletion strains, locus YER111C, strain swi4, stronger effect = lower value 0.989 | S. cerevisiae deletion strains, locus YER155C, strain BEM2 (second series), stronger effect = lower value 0.969 | S. cerevisiae deletion strains, locus YFR010W, strain ubp6, stronger effect = lower value 0.993 | S. cerevisiae deletion strains, locus YGL167C, strain pmr1, stronger effect = lower value 0.982 | S. cerevisiae deletion strains, locus YGL173C, strain kem1, stronger effect = lower value 0.987 | S. cerevisiae deletion strains, locus YGL227W, strain vid30, stronger effect = lower value 0.993 | S. cerevisiae deletion strains, locus YGL240W, strain doc1, stronger effect = lower value 0.982 | S. cerevisiae deletion strains, locus YGL253W, strain hxk2, stronger effect = lower value 0.984 | S. cerevisiae deletion strains, locus YHR013C, strain ard1, stronger effect = lower value 0.954 | S. cerevisiae deletion strains, locus YHR027C, strain rpn1, stronger effect = lower value 0.996 | [1] 0.958 | [2] 0.961 | S. cerevisiae deletion strains, locus YHR142W, strain chs7, stronger effect = lower value 0.998 | S. cerevisiae deletion strains, locus YJL092W, strain hpr5, stronger effect = lower value 0.987 | S. cerevisiae deletion strains, locus YJL095W, strain BCK1 (second series), stronger effect = lower value 0.994 | [3] 0.995 | S. cerevisiae deletion strains, locus YJL115W, strain asf1, stronger effect = lower value 0.986 | S. cerevisiae deletion strains, locus YJL129C, strain trk1, stronger effect = lower value 0.989 | S. cerevisiae deletion strains, locus YJL154C, strain vps35, stronger effect = lower value 0.986 | S. cerevisiae deletion strains, locus YJL164C, strain tpk1, stronger effect = lower value 1 | S. cerevisiae deletion strains, locus YJL166W, strain qcr8, stronger effect = lower value 0.996 | [10] 1 | [4] 0.93 | S. cerevisiae deletion strains, locus YKL160W, strain elf1, stronger effect = lower value 1.03 | S. cerevisiae deletion strains, locus YKR026C, strain gcn3, stronger effect = lower value 0.993 | S. cerevisiae deletion strains, locus YKR091W, strain srl3, stronger effect = lower value 0.995 | S. cerevisiae deletion strains, locus YLL001W, strain dnm1, stronger effect = lower value 0.98 | S. cerevisiae deletion strains, locus YLL026W, stronger effect = lower value 0.996 | S. cerevisiae deletion strains, locus YLL041C, strain sdh2, stronger effect = lower value 0.994 | S. cerevisiae deletion strains, locus YLR027C, strain aat2, stronger effect = lower value 0.999 | [5] 0.976 | S. cerevisiae deletion strains, locus YLR221C, strain rsa3, stronger effect = lower value 1.02 | S. cerevisiae deletion strains, locus YLR258W, strain gsy2, stronger effect = lower value 0.982 | S. cerevisiae deletion strains, locus YLR262C, strain YPT6 (second series), stronger effect = lower value 1 | S. cerevisiae deletion strains, locus YLR320W, strain mms22, stronger effect = lower value 0.983 | S. cerevisiae deletion strains, locus YLR342W, strain FKS1, stronger effect = lower value 1 | S. cerevisiae deletion strains, locus YLR357W, strain rsc2, stronger effect = lower value 0.981 | S. cerevisiae deletion strains, locus YLR370C, strain arc18, stronger effect = lower value 0.996 | S. cerevisiae deletion strains, locus YLR384C, strain iki3, stronger effect = lower value 0.995 | S. cerevisiae deletion strains, locus YML120C, strain ndi1, stronger effect = lower value 1.01 | S. cerevisiae deletion strains, locus YMR058W, strain fet3, stronger effect = lower value 0.998 | S. cerevisiae deletion strains, locus YMR125W, strain sto1, stronger effect = lower value 0.979 | S. cerevisiae deletion strains, locus YMR129W, stronger effect = lower value 0.994 | S. cerevisiae deletion strains, locus YMR205C, strain PFK2, stronger effect = lower value 0.967 | S. cerevisiae deletion strains, locus YMR231W, strain pep5, stronger effect = lower value 0.993 | S. cerevisiae deletion strains, locus YNL071W, strain lat1, stronger effect = lower value 0.993 | [6] 0.929 | S. cerevisiae deletion strains, locus YNL209W, strain ssb2, stronger effect = lower value 0.994 | S. cerevisiae deletion strains, locus YNL248C, strain rpa49, stronger effect = lower value 1.01 | S. cerevisiae deletion strains, locus YNL322C, strain KRE1 (second series), stronger effect = lower value 1 | S. cerevisiae deletion strains, locus YNR049C, strain mso1, stronger effect = lower value 0.985 | S. cerevisiae deletion strains, locus YOR001W, strain rrp6, stronger effect = lower value 1.02 | S. cerevisiae deletion strains, locus YOR070C, strain gyp1, stronger effect = lower value 0.992 | S. cerevisiae deletion strains, locus YOR080W, strain dia2, stronger effect = lower value 0.997 | S. cerevisiae deletion strains, locus YOR083W, strain WHI5, stronger effect = lower value 1.03 | S. cerevisiae deletion strains, locus YOR106W, strain vam3, stronger effect = lower value 1.02 | [7] 0.972 | S. cerevisiae deletion strains, locus YOR265W, strain rbl2, stronger effect = lower value 0.989 | S. cerevisiae deletion strains, locus YOR270C, strain vph1, stronger effect = lower value 0.99 | S. cerevisiae deletion strains, locus YOR290C, strain snf2, stronger effect = lower value 0.916 | S. cerevisiae deletion strains, locus YPL051W, strain arl3, stronger effect = lower value 1.01 | S. cerevisiae deletion strains, locus YPL078C, strain atp4, stronger effect = lower value 1.01 | S. cerevisiae deletion strains, locus YPL106C, strain sse1, stronger effect = lower value 0.985 | S. cerevisiae deletion strains, locus YPL240C, strain hsp82, stronger effect = lower value 0.983 | [8] 0.921

Cn1c(=S)[nH]c2cc(C(F)(F)F)ccc21
inactive: [11] 0.977 | [12] 0.987 | [13] 0.968 | [14] 0.979 | [15] 0.959 | [17] 0.975 | [1] 0.767 | [18] 1 | [10] 0.98 | [19] 0.978 | [20] 1.02 | [22] 0.974 | [25] 0.911 | [26] 0.987 | [27] 0.966 | [28] 0.718 | [29] 0.997 | [31] 0.998 | [32] 0.946 | [33] 0.866 | [34] 0.925 | S. cerevisiae strains, strain wild type, stronger effect = lower value 0.969
active: [16] 0.888 | [21] 0.538 | [23] 0.378 | [24] 0.733 | [30] 0.803 | [35] 0.617

O=c1[nH]c2cc(C(F)(F)F)ccc2n1-c1cc(C(F)(F)F)ccc1O
inactive: [11] 1.02 | S. cerevisiae deletion strains, locus YAL040C, strain CLN3, stronger effect = lower value 0.998 | S. cerevisiae deletion strains, locus YCL061C, strain MRC1 (second series), stronger effect = lower value 1.01 | [15] 1.01 | S. cerevisiae deletion strains, locus YDR363W, strain ESC2, stronger effect = lower value 1.01 | S. cerevisiae deletion strains, locus YER002W, strain NOP16, stronger effect = lower value 1.02 | [17] 1.03 | [28] 1.02 | S. cerevisiae deletion strains, locus YNL175C, strain NOP13, stronger effect = lower value 0.961 | S. cerevisiae deletion strains, locus YNL197C, strain WHI3, stronger effect = lower value 0.995 | S. cerevisiae deletion strains, locus YNL224C, strain SQS1, stronger effect = lower value 0.998 | S. cerevisiae deletion strains, locus YOR083W, strain WHI5 (second series), stronger effect = lower value 0.903 | [33] 1.01

FC(F)(F)c1ccc2[nH]c(=S)[nH]c2c1
inactive: [11] 0.995 | [12] 0.996 | [9] 0.983 | [13] 0.983 | [14] 0.99 | [15] 0.986 | [16] 0.998 | [17] 0.982 | S. cerevisiae deletion strains, locus YGR229C, strain SMI1, stronger effect = lower value 1 | [1] 0.89 | [18] 0.999 | [10] 0.997 | [19] 0.986 | [20] 1.01 | [21] 0.952 | [22] 0.994 | [23] 0.955 | [24] 0.963 | [25] 0.905 | [26] 1 | [27] 1.02 | S. cerevisiae deletion strains, locus YNL128W, strain TEP1, stronger effect = lower value 0.993 | [29] 1 | [30] 0.979 | [31] 0.997 | [32] 0.977 | S. cerevisiae deletion strains, locus YOL006C, strain TOP1, stronger effect = lower value 0.997 | [33] 0.98 | [34] 0.966 | [35] 0.779

Source: PubChem BioAssay AID1159580 (chemical genetic matrix, 2015)
